Sfp inh = qHTS Assay for Inhibitors of Bacillus subtilis Sfp phosphopantetheinyl transferase (PPTase); 4'-phosphopantetheinyl transferase ffp (Bacillus subtilis), Q9F4F7; Biochemical Sfp PPTase activity, qHTS; Potency, µM, inactives show largest response in the series, negative = inhibition, usual class: inhibitors; hit rate 3.5% among 310,000;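 also: the enzyme is Sfp with the accession as filed and its product quenches rhodamine fluorescence; 0% = enzyme reaction without inhibitor and -100% = no enzyme wells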
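Reaction rates are the 30-min fluorescence difference (ex 525, em 598 nm) in wells containing 15 nM Sfp, 5 uM rhodamine-CoA and 12.5 uM BHQ-2-YbbR at pH 7.6 with 10 mM MgCl2.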
HP1b binding inh = HTS for Inhibitors of HP1-beta Chromodomain Interactions with Methylated Histone Tails; Chromobox protein homolog 1 (Homo sapiens), P83916; AlphaScreen HP1-beta / biotin-H3K9me3 peptide binding; Potency, µM (highest dose often 114 µM), inactives show at the highest dose activity change, negative = inhibition, actives largely listed as inhibitors; hit rate 0.56% among 390,000; AID 540317, 2011; also: nearly all actives have a fitted effect of over 70% in size
Target sequence (P83916 whole entry, looked up): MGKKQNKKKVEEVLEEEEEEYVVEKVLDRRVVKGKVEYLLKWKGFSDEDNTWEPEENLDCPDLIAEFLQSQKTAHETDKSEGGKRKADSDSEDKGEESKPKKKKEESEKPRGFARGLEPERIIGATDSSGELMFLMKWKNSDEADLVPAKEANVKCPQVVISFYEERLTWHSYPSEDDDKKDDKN
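AlphaScreen: HP1-beta (50 nM) preformed 30 min with biotin-H3(1-18)K9me3 peptide (50 nM) in PBS pH 7.4, 0.01% Tween-20. Compound added for 30 min at RT, then streptavidin donor/nickel chelate acceptor beads (10 ug/mL) for 30 min.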
G9a block = qHTS Assay for Inhibitors of Histone Lysine Methyltransferase G9a | G9a H3K9 monomethylation, AlphaScreen, 2 h | Histone-lysine N-methyltransferase EHMT2 (Homo sapiens), Q96KQ7 | AID 504332, 2011 | hit rate 8.8% among 350,000 | Potency, µM (titrated, usually from 102 µM), without a hit: at the top dose activity, negative = inhibition, usual class: inhibitors; also: % is scaled to controls: 0 for no effect and ±100 for the full control effect; nearly all actives have a fitted effect of over 75% in size
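AlphaScreen read-out: biotin-H3K9 peptide (500 nM) methylation by 20 nM enzyme with 20 uM SAM, 2 h at room temperature after 15 min compound preincubation; anti-monomethyl H3K9 antibody plus donor/acceptor beads, 10 min dark.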
BAZ2B block = qHTS Assay for Inhibitors of BAZ2B | AlphaScreen BAZ2B-H3K14Ac peptide displacement | Potency, µM (titrated, usually from 114 µM), without a hit: at the top dose activity change, negative = inhibition, actives largely listed as inhibitors | hit rate 4.4% among 360,000; also: % is scaled to controls: 0 for no effect and ±100 for the full control effect; nearly all actives have a fitted effect of over 60% in size
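AlphaScreen luminescence quantifies BAZ2B engagement of H3K14Ac peptide; the protein and biotinylated peptide are both at 50 nM final, buffer PBS pH 7.4 with 0.01% Tween-20, all steps at room temperature.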
JMJD2A Tudor = qHTS Assay for Inhibitors of JMJD2A-Tudor Domain. Lysine-specific demethylase 4A (Homo sapiens), O75164. AlphaScreen JMJD2A-Tudor / H3K4me3 peptide binding. Potency, µM (doses to about 114 µM), for the others: top-dose activity change, negative = inhibition, usual class: inhibitors. hit rate 4.4% among 390,000; also: % is scaled to controls: 0 for no effect and ±100 for the full control effect; nearly all actives have a fitted effect of over 50% in size
PLK1 PBD block = qHTS for Inhibitors of PLK1-PDB (polo-like kinase 1 - polo-box domain): Primary Screen | AID 720504, 2013 | hit rate 2.8% among 360,000 | Potency, µM, inactives show max response, negative = inhibition, actives largely listed as inhibitors | Plk1 PBD binding of FITC phosphopeptide, fluorescence polarization; also: series mostly up to about 57 µM; % is scaled to controls: 0 for no effect and ±100 for the full control effect; nearly all actives have a fitted effect of over 65% in size
Target sequence (P53350 whole entry, looked up, the tested form may be a part): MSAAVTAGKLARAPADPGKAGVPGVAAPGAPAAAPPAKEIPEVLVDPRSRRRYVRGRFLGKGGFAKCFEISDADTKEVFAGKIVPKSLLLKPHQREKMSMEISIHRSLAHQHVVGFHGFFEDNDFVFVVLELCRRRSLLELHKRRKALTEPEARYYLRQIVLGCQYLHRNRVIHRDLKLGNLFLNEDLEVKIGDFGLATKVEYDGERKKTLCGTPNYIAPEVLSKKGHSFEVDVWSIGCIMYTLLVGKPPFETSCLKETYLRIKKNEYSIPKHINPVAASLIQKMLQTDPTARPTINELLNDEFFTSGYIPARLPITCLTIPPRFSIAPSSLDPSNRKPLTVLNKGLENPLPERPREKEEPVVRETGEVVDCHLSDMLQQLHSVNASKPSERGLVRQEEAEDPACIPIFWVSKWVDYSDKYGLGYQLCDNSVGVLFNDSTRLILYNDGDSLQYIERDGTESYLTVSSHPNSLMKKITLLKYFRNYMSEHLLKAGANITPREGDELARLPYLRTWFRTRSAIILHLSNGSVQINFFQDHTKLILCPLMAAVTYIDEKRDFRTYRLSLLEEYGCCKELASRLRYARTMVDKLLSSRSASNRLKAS
* marks the source's active call; other numbers are inactive results; ? = inconclusive; · = no result shown; ! = not active in a repeat; [ ] = dose if it differs, or a comment. Sampled rows, rich in hits. Any-hit rate of the full collection: about 12%. Calls follow the shape of the dose curve; as a rule, active = well fitted curve in the direction sought with a large enough effect; inconclusive = small, poorly fitted or top-dose-only effect, or another doubt; inactive = no such curve, though single readings can be large; an effect the other way counts as inactive or inconclusive. Potency is read from the fitted curve at half-maximal effect.

SMILES	Sfp inh	HP1b binding inh	G9a block	BAZ2B block	JMJD2A Tudor	PLK1 PBD block
O=C(O)c1cc(-c2ccc(/C=N/N3C(=O)C4C5C=CC(C6CC56)C4C3=O)o2)ccc1Cl (stereo unspecified)	3.0%	25.2%	44.7µM*	79.4µM*	-8.3%[11.4 µM]	-18.4%
S=C=Nc1ccc(N=C=S)cc1	19.6%	·	31.1%[12.7 µM]	·	·	·
CCc1c(C)sc(NC(=S)N2CC(C)OC(C)C2)c1C(=O)OC (stereo unspecified)	?	27.4%	-7.1%	0.5%	-10.9%	0.9%
CSCC[C@H](NC(=O)c1ccc2ccccc2c1)C(=O)N1CCC2(CC1)NCCc1[nH]cnc12	-19.9%	6.1%	44.7µM*	?	?	-15.2%
Cc1cc(C)n2nc(C(=O)Nc3nnc(C4CC4)s3)nc2n1	50.1µM*	-14.1%	?	-3.6%	8.91µM*	-8.2%
O=C(Nc1ccc(NC(=O)c2ccc3c(c2)OCCO3)cc1)c1ccccc1	2.9%	32.2%	20.5%[59 µM]	5.3%	-7.5%	-5.9%
COCc1nnc(NC(=O)CSCc2ccccc2)s1	-26.2%	8.7%	15.5%[0.0925 µM]	?	-14.1%	21.2µM*
Cn1c(=O)c2ccccc2n(CC(=O)NCCC2=CCCCC2)c1=O	-10.2%	9.7%	28.2µM*	-0.5%	0.7%	-4.6%
CNC(=O)CSc1nc(-c2ccccc2)c(-c2ccccc2)[nH]1	19.3%	-3.6%	-49.9%	-37.6%[57.1 µM]	-31.9%	-8.2%
COc1ccccc1-n1cnc2cc(NCc3cccs3)ccc21	-11.5%	?	?	44.7µM*	44.7µM*	2.4%
CCOC(=O)C1=NNC(C(=O)c2ccc(OC)cc2)C1c1ccccc1 (stereo unspecified)	10.6%	23.2%	56.2µM*	-3.3%	-11.9%	-1.2%
CCN1CCc2c(sc(NC(=O)c3ccc(S(=O)(=O)N4CCCC(C)C4)cc3)c2C(=O)OC)C1 (stereo unspecified)	·	33.7%	-3.3%[59 µM]	-0.1%	-19.0%	·
CCCn1c2ccccc2c2cc(C(=O)O)ccc21	-14.8%	6.2%	?	-4.3%	-21.3%	-10.5%
CCCOc1ccc(C(=O)N(Cc2ccc(N(C)C)cc2)CC2CCCO2)cc1 (stereo unspecified)	·	?	11.2µM*	39.8µM*	39.8µM*	·
CC1CCC(C(=O)NNC(=O)c2cc(-c3ccco3)[nH]n2)CC1 (stereo unspecified)	8.6%	27.2%	42.8%[59 µM]	-21.4%	-16.9%	-12.7%
Cc1cc2nnc(SC3CCCCN(C(=O)c4ccc(F)cc4)C3=O)n2c2ccccc12 (stereo unspecified)	0.7%	31.2%	39.8µM*	0.4%	?	-11.3%
CC(=O)c1ccc(NC(=O)c2nc(-c3ccccc3)n(-c3ccc(C)cc3)n2)cc1	·	13.8%	?	-2.3%	-18.5%	·
Cc1c(CNCCC2=CCCCC2)c(C(=O)O)c(C)n1Cc1ccccc1	10.9%	12.0%	50.1µM*	-36.7%	-21.0%	-4.5%
O=C(Nc1nc(-c2ccccc2)cs1)c1ccc(Br)o1	25.1µM*	?	?	-29.8%	-30.8%	29.9µM*
Cc1cccc(Nc2nc(N)nc(CCl)n2)c1	-1.8%	41.9%	?	8.1%	-3.5%	-7.3%
COc1ccccc1NC(=O)Cn1c(=O)oc2cc(S(=O)(=O)NCc3ccccc3)ccc21	·	46.6%	12.1%[59 µM]	1.7%	-3.3%	·
Cn1c(C(=O)Nc2ccc3c(c2)OCCO3)cc2sccc21	-20.2%	-18.5%	50.1µM*	?	?	-13.5%
CN(C)CCNC(=O)COc1cccc(Cl)c1	-10.5%	2.8%	22.4µM*	?	-5.5%[57.1 µM]	-13.8%
CC(C)Oc1ccc(CCC(=O)N/N=C/c2ccc3c(c2)OCO3)cc1	7.2%	-15.6%	1.5%	-3.6%	-1.4%	2.8%
CCc1ccccc1NC(=O)CCS(=O)(=O)c1cccc2nonc12	·	32.8%	-12.2%[59 µM]	7.0%	-10.2%	·
SMILES	Sfp inh	HP1b binding inh	G9a block	BAZ2B block	JMJD2A Tudor	PLK1 PBD block
Clc1cc2c(c(CSc3nc4ccccc4n4cccc34)c1)OCOC2	3.2%	53.5%	44.7µM*	-8.5%	0.0%	-7.9%
Cc1ccccc1N=C1NC(=O)/C(=C/c2cccn2C)S1	2.9%	?	44.7µM*	?	39.8µM*	-8.9%
CCOc1ccc(Br)cc1/C=N/O	9.6%	15.8%	4.5%[59 µM]	2.4%	-0.6%	-1.2%
COc1cc(/C=C2\SC(=S)N(C(C(=O)O)c3ccccc3)C2=O)cc(OC)c1OC (stereo unspecified)	50.1µM*	-16.0%	?	?	-31.0%	?
CCOc1cccc(C(=O)NC(=S)Nc2ccc(Cl)cc2C(=O)O)c1	44.7µM*	?	39.8µM*	-7.0%	?	5.32µM*
CC(=O)Nc1cccc(C(=O)/C=C/c2ccc(N(C)C)cc2)c1	-19.3%	80.3%	14.5%[59 µM]	-2.2%	11.7%	46.9%
N#Cc1ccc(OCC(=O)n2cc(C(=O)c3cc(Cl)cc(Cl)c3O)cn2)cc1	3.3%	20.5%	18.0%[12.7 µM]	-30.0%	-15.3%	?
O=C(CN1CCCc2ccccc21)Nc1cc(S(=O)(=O)N2CCCC2)ccc1Cl	·	32.7%	25.1µM*	-31.0%	-22.8%	-6.1%
O=[N+]([O-])c1ccc(Cl)c(S(=O)(=O)/N=C(/Nc2cccnc2)c2ccccc2)c1	·	7.1%	·	·	-21.2%	-6.8%
CCOc1ccc(C2NC(=O)C(C#N)=C(S)N2c2ccc(C)cc2)cc1OC (stereo unspecified)	44.7µM*	22.4%	?	-27.2%	-17.9%	-23.8%
CCOC(=O)/C(C#N)=C/c1cn(CCOc2ccc(OC)cc2)c2ccccc12	-5.0%	-8.6%	18.1%[59 µM]	5.2%	-17.2%	-28.0%
CCn1c(C)c(C)c2cc(C(=O)NCCCN3CCCCCC3)ccc21	?	-19.3%	?	56.2µM*	56.2µM*	-12.6%
CCN(CC)C(=O)CSc1nc2ccccc2c(=O)n1-c1cccc(OC)c1	10.6%	32.0%	7.6%[59 µM]	0.6%	0.0%	-3.6%
COC(=O)c1sc(N2C(=O)C(=O)/C(=C(/O)c3ccccc3)C2c2ccco2)nc1C (stereo unspecified)	9.4%	-2.8%	35.5µM*	-25.0%	-17.8%	-10.9%
Cc1cc(-c2ccc(N=Nc3ccc4c(S(=O)(=O)O)cc(S(=O)(=O)O)c(N)c4c3O)c(C)c2)ccc1N=Nc1ccc2c(S(=O)(=O)O)cc(S(=O)(=O)O)c(N)c2c1O	10µM*!	·	?	·	·	·
O=C(CCc1ccccc1)NNC(=O)COc1ccc([N+](=O)[O-])cc1	22.0%	42.6%	23.3%	-3.0%	12.4%	0.6%
C=CCn1c(-c2csc(-c3ccc(OC)c(OC)c3)n2)n[nH]c1=S	16.4%	24.5%	2.24µM*	-8.1%	7.94µM*	-15.0%
COC(=O)c1c(NC(=O)c2ccccc2[N+](=O)[O-])sc2c1CC(C)(C)NC2(C)C	3.4%	-3.2%	2.6%[59 µM]	-2.3%	-27.0%	-6.4%
Cc1ccc(NC(=O)CCCc2ccccc2)c([N+](=O)[O-])c1	3.5%	?	3.16µM*	?	?	-3.6%

Screening data (PubChem)
